# Source: the supplement of paper PMC7595190
# Values without a mark were called inactive.
# Key:
# CMK = experiment: CellTox Green cytotoxicity fluorescence relative to DMSO vehicle (fold of vehicle RFU); higher = more cell death (loss of membrane integrity), active = 2 or more
# Procedure, shortened: (§1)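 Single compounds from the Selleckchem apoptosis library were applied at final 0.01, 0.1 and 1 µM (0.1% DMSO vehicle) to MV4-11, CMK and Kasumi-1 cells seeded at 4.0 × 10^4 cells per well with CellTox Green reagent. After incubation at 37 °C, 5% CO2, fluorescence was read at 24, 48 and 72 h. Cytotoxicity, meaning loss of membrane integrity, is shown as fold of the DMSO vehicle signal.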
# Kasumi-1 = experiment: as above
# Procedure, shortened: as §1
SMILES,"CellTox Green cytotoxicity fluorescence (CMK; 0.01 µM, 24 h)","CellTox Green cytotoxicity fluorescence (CMK; 0.01 µM, 48 h)","CellTox Green cytotoxicity fluorescence (CMK; 0.01 µM, 72 h)","CellTox Green cytotoxicity fluorescence (CMK; 0.1 µM, 24 h)","CellTox Green cytotoxicity fluorescence (CMK; 0.1 µM, 48 h)","CellTox Green cytotoxicity fluorescence (CMK; 0.1 µM, 72 h)","CellTox Green cytotoxicity fluorescence (CMK; 1 µM, 24 h)","CellTox Green cytotoxicity fluorescence (CMK; 1 µM, 48 h)","CellTox Green cytotoxicity fluorescence (CMK; 1 µM, 72 h)","CellTox Green cytotoxicity fluorescence (Kasumi-1; 0.01 µM, 24 h)","CellTox Green cytotoxicity fluorescence (Kasumi-1; 0.01 µM, 48 h)","CellTox Green cytotoxicity fluorescence (Kasumi-1; 0.01 µM, 72 h)","CellTox Green cytotoxicity fluorescence (Kasumi-1; 0.1 µM, 24 h)","CellTox Green cytotoxicity fluorescence (Kasumi-1; 0.1 µM, 48 h)","CellTox Green cytotoxicity fluorescence (Kasumi-1; 0.1 µM, 72 h)","CellTox Green cytotoxicity fluorescence (Kasumi-1; 1 µM, 24 h)","CellTox Green cytotoxicity fluorescence (Kasumi-1; 1 µM, 48 h)","CellTox Green cytotoxicity fluorescence (Kasumi-1; 1 µM, 72 h)"
O=c1[nH]c2ccccc2n1C1CCN(Cc2ccc(-c3[nH]c4cc5ncnc5cc4nc3-c3ccccc3)cc2)CC1,1.02,0.991,0.913,0.983,0.97,0.906,0.966,0.967,0.949,0.972,0.961,0.96,0.969,0.99,0.958,1.08,1.29,1.35
Cn1c(COP(=O)(NCCBr)NCCBr)cnc1[N+](=O)[O-],0.974,0.98,0.991,0.972,0.996,1.07,0.975,1.24,1.89,1.03,0.968,0.958,0.962,0.956,0.952,0.977,0.974,0.977
Cc1cc2c(C(C)C)c(O)c(O)c(C=O)c2c(O)c1-c1c(C)cc2c(C(C)C)c(O)c(O)c(C=O)c2c1O,0.986,0.967,0.952,0.998,0.982,0.961,0.986,0.979,0.85,0.96,0.957,0.955,0.99,0.973,0.975,0.98,0.966,0.978
CC[C@H](C)[C@@H]([C@@H](CC(=O)N1CCC[C@H]1[C@H](OC)[C@@H](C)C(=O)N[C@H](C)[C@@H](O)c1ccccc1)OC)N(C)C(=O)[C@@H](NC(=O)[C@@H](NC)C(C)C)C(C)C [Monomethyl auristatin E],1.24,1.82,1.43,1.52,2.24 (active),1.56,1.97,2.64 (active),1.78,1.06,1.27,1.44,1.17,1.42,1.53,1.31,1.56,1.62
CC1=C(O)C(=O)C=C2C1=CC=C1[C@@]2(C)CC[C@@]2(C)[C@@H]3C[C@](C)(C(=O)O)CC[C@]3(C)CC[C@]12C [Celastrol],0.959,0.961,0.98,0.946,0.94,0.932,2.38 (active),3.09 (active),2.25 (active),0.916,0.923,0.903,0.954,0.962,0.952,1.23,1.43,1.47
COc1ccc2c(c1)/C(=C/c1cnc[nH]1)C(=O)N2,0.911,0.923,1.04,0.922,0.924,1.05,0.934,0.914,0.881,0.934,0.941,0.971,0.976,0.981,0.966,0.881,0.948,0.963
CN[C@@H]1C[C@H]2O[C@@](C)([C@@H]1OC)n1c3ccccc3c3c4c(c5c6ccccc6n2c5c31)C(=O)NC4 [Staurosporine],0.96,0.998,1.07,1.01,1.29,1.4,1.1,1.45,1.29,0.984,1.18,1.24,1.08,1.54,1.74,1.67,2.08 (active),2.12 (active)
COc1cc(C)[nH]c(=O)c1CNC(=O)c1c(C)n([C@H](C)C2CCOCC2)c2ccccc12,0.942,0.948,0.965,0.936,0.944,0.919,0.949,0.973,0.965,0.935,0.952,0.966,0.97,0.948,0.954,1.03,0.982,0.976
O=C(O)C(=O)c1cn(Cc2ccccc2)c2ccc(-c3ccc(OC(F)(F)F)cc3)cc12 [Tiplaxtinin],1.02,1.01,1,1.01,1.02,0.987,0.968,0.972,0.943,1.02,1.01,1.03,1.02,1.02,1.03,0.968,0.983,0.973
COc1cc([C@@H]2c3cc4c(cc3[C@H](O)[C@H]3COC(=O)[C@@H]23)OCO4)cc(OC)c1OC [Picropodophyllin],0.955,0.958,0.973,1.06,1.23,1.08,1.34,2.12 (active),1.58,0.945,0.978,0.997,0.993,0.999,1.06,1.16,1.35,1.48
